# High-throughput results: PubChem, National Center for Advancing Translational Sciences (NCATS)
# FBPA Giardia inh = inhibitors of Giardia lamblia fructose-1,6-bisphosphate aldolase; 290,000 compounds, 0.71% hits; AID 2451; Potency, µM (titrated, usually from 59.6 µM), usual class: inhibitors; purified Giardia FBPA; also: nearly all actives have a fitted effect of over 55% in size
# Target sequence (A8B2U2 whole entry, looked up): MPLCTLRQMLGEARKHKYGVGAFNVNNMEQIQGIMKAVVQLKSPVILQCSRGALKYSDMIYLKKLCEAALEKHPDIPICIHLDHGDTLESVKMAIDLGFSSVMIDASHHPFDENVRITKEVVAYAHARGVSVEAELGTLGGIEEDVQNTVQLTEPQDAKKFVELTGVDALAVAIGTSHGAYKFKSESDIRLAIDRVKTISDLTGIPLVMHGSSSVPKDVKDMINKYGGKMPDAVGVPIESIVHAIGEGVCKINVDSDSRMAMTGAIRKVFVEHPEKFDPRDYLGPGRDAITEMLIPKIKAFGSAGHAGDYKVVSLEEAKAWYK
#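 Giardia FBPA (40 nM reagent) was preincubated 10 min at RT with compound (up to 57.5 uM final), then substrate plus GAPDH/TPI/NAD/arsenate coupling system with diaphorase/resazurin was added; resorufin fluorescence (525/598 nm) was read after 20 min.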
# Shiga toxin inh = Shiga toxin inhibition | inhibition, % at 38.7 µM | AID 2315 | 290,000 compounds, 9.2% hits | Vero cells, Shiga toxin protein synthesis inhibition reporter; in the data active = inhibition mostly above about 28%, no sharp cut-off; inactive = mostly below about 43%
# LmPK inhibitor = blocks Leishmania mexicana pyruvate kinase activity; purified LmPK, Kinase-Glo ATP luminescence, 1 h; Potency, µM (series often up to 57.5 µM), most hits filed as inhibitors; Q27686; 290,000 compounds, 0.37% hits
#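 0.1 nM LmPK, 0.5 mM PEP, 0.1 mM ADP; 50 mM imidazole pH 7.2, 7 mM MgCl2, 50 mM KCl; 1 h RT. Kinase-Glo luminescence readout, normalized to no-enzyme (full inhibition) and uninhibited wells.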
# CHX counter = counter-screen for Shiga toxin inhibitors: cycloheximide protein synthesis inhibition; 300,000 compounds, 12% hits; AID 2314; max response, %; cell reporter, cycloheximide protein synthesis inhibition counterscreen; in the data active = max response mostly above about 13%, no sharp cut-off; inactive = mostly below about 14%; also: read at 38.3 µM for the half of the compounds with a filed dose
# Sm TGR inh = inhibitors of Schistosoma mansoni thioredoxin glutathione reductase. purified TGR, DTNB reduction, TNB absorbance 405 nm. 360,000 compounds, 3% hits. Q962Y6. Potency, µM (series often up to 114 µM), most hits filed as inhibitors. AID 485364; also: nearly all actives have a fitted effect of over 60% in size
#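 First, TGR (20 nM dispensed) and NADPH were mixed with compound. Second, a 15 min room-temperature incubation followed. Third, further NADPH and then DTNB were added to start the reaction. Finally, TNB absorbance was monitored kinetically.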
# TbPYK inhibitor = blocks Trypanosoma brucei pyruvate kinase; AID 624173; Potency, µM (doses to about 76.8 µM), most hits filed as inhibitors; TbPYK enzyme, Kinase-Glo Plus ATP luminescence, 45 min; Q57TT1; 410,000 compounds, 0.12% hits; also: nearly all actives have a fitted effect of over 50% in size
#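 Luminescence from Kinase-Glo Plus, added after a 45-minute room-temperature reaction, served as the end-point read-out. The enzyme and substrate were preincubated with compound before ADP (130 uM final) initiated turnover. Concentration-effect curves came from normalized qHTS data.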
# Numbers stand for hits; . = inactive; ? = inconclusive; / = no result given; ! = repeats disagree; [ ] = dose if it differs, or a comment. This excerpt belongs to a sample that is enriched for hits. Unless noted, calls follow the shape of the dose curve; as a rule, active = well fitted curve in the direction sought with a large enough effect; inconclusive = small, poorly fitted or top-dose-only effect, or another doubt; inactive = no such curve, though single readings can be large; an effect the other way counts as inactive or inconclusive.
SMILES,FBPA Giardia inh,Shiga toxin inh,LmPK inhibitor,CHX counter,Sm TGR inh,TbPYK inhibitor
CCOC(=O)c1sc2nc3n(c(=O)c2c1C)CCC3,.,.,.,.,.,.
CCOC(=O)c1c(C)n(-c2ccccc2)c2ccc(OC(=O)c3ccc(OCC)c(OCC)c3)cc12,/,/,/,/,.,.
COc1cc(NC(=O)COCc2cc(-c3ccc(F)cc3)on2)cc(OC)c1OC,/,/,/,/,.,.
CCOCCn1c(COc2ccccc2)nc2ccccc21,.,.,.,.,.,.
Cc1cc(N2CCNCC2)nc2ccccc12,.,.,.,.,22.4µM,.
COC(=O)c1ccc(NC2=C(Cl)C(=O)OC2OC(=O)c2ccccc2)cc1 (stereo not drawn),.,.,.,42,?,.
CC(C)(C)c1ccc(C(=O)NCCc2ccccc2)cc1,.,52.7,.,45.7,.,.
Cc1c(NC(=O)Cc2ccc(F)cc2)cccc1-c1nc2cccnc2s1,/,/,/,/,.,.
Oc1ccc(C[C@H]2NCCc3cc(O)c(O)cc32)cc1O,.,.,?,.,17.8µM,.
O=C(Nc1ccccc1O)c1cc2cc(Br)ccc2oc1=O,.,114.3,.,28.0,.,.
FC(F)(F)c1ccc(NC2=NCCCS2)cc1,.,43,.,30,.,.
N=C1/C(=C\c2ccc(OC(=O)c3ccco3)cc2)C(=O)N=C2SC(N3CCCCC3)=NN12,?,.,.,.,.,.
Cc1ccc(NC(=O)NCc2nc3ccccc3n2C)cc1,.,.,.,.,.,.
CCc1nn(C)c(N)c1C,.,.,.,.,.,.
COc1ccc(NC(=O)CSc2nc3c(c(=O)n2C)SCC3)cc1OC,/,.,.,.,.,.
O=C(NN1C(=O)/C(=C/C=C/c2ccco2)SC1=S)c1ccccc1O,.,.,.,.,2.8µM,.
CNc1ncnc2c1ncn2[C@H]1CN(Cc2ccncc2)C[C@@H](CO)O1,/,/,/,/,/,.
CCc1nc2ccccc2n1CCCCOc1cccc(C)c1,/,/,/,/,.,.
Cc1ccc(/C=N\NC(=O)c2ccc3c(c2)OCO3)o1,/,.,.,37,.,.
CC(C)(C)c1ccc(C(=O)NCc2ccccc2)cc1,.,52.8,.,25.6,.,.
COC(=O)c1ccccc1NC(=O)c1cnn2cccnc12,.,.,.,.,.,.
COc1ccc(C=C2C=C(C(C)(C)C)C(=O)C(C(C)(C)C)=C2)cc1OC,.,.,.,.,4.5µM,.
Cc1ccc(OCCNC(=O)c2ccc3c(c2)OCO3)cc1,.,65.6,.,42.3,.,.
Cn1cccc1/C=C1\SC(=S)N(NC(=O)c2ccccc2O)C1=O,.,.,.,.,.,.
COc1ccc(CCNC(=O)COC(=O)c2cc(Cl)nc(Cl)c2)cc1,/,/,/,/,/,.
SMILES,FBPA Giardia inh,Shiga toxin inh,LmPK inhibitor,CHX counter,Sm TGR inh,TbPYK inhibitor
FC(F)(F)c1nnc2c(Sc3ccccc3)nc3ccccc3n12,.,.,.,28.2,?,.
COc1ccc(Cl)c2c1[nH]c1nc(SCc3cccnc3)nnc12,.,.,.,.,.,.
CC1=C(C)[N+](=O)C2(O)CCCCC2(C)N1[O-] (stereo not drawn),/,.,.,.,.,.
CCN(CC)S(=O)(=O)c1ccc(C(=O)OCC(=O)Nc2ccc(-c3nc4ccc(C)cc4s3)cc2)cc1,.,114.7,.,74.5,.,.
Cc1ccc(-c2nc3sc(CCNS(=O)(=O)c4cc(F)ccc4F)c(C)n3n2)cc1,/,/,/,/,.,.
CN1CCCCCC1C(=O)N1CCC(N2CCC(C(=O)N3CCOCC3)CC2)CC1 (stereo not drawn),.,.,.,.,?,.
CCCn1cnc2cc(NCc3cccc(OC)c3O)ccc21,.,126,.,37,.,.
Cc1cc(C)nc(Nc2ccc(C(=O)O)cc2)n1,.,.,.,.,.,.
O=C(/C=C/c1ccccc1)Nc1cccc(C(=O)O)c1,.,23.5,?,34.7,.,.
COCCCNC(=O)c1ccc(N(C)S(C)(=O)=O)cc1,.,.,.,.,28.2µM,.
CCCn1c(NCc2cccc(OC)c2O)nc2ccccc21,.,39,.,28,.,.
C/C(=N/NS(=O)(=O)c1ccc(Cl)cc1)c1cccc(NC(=O)c2ccc(Cl)cc2Cl)c1,.,84.1,.,33.0,.,.
COc1ccc(-c2nnc(SCc3ncc(-c4ccccc4)o3)o2)cc1,.,.,.,.,39.8µM,.
CC(=O)Nc1ccc(S(=O)(=O)N(Cc2cccnc2)Cc2cc3ccc(C)cc3[nH]c2=O)cc1,/,.,.,.,.,.
O=C(/C=C/c1ccc2ccccc2n1)N1CCN(c2ccccc2)CC1,.,.,.,.,.,.
COc1cc(-c2nc(S(=O)(=O)c3ccc(C)cc3)c(N(C)C)o2)cc(OC)c1OC,.,.,.,.,18µM,.
CSc1nc(-c2ccccc2)nn1C(=O)c1ccc(Cl)cc1,.,.,.,17.5,.,.
CC1=C(C(=O)N2CCOCC2)C(c2ccsc2)C2=C(CCCC2=O)N1 (stereo not drawn),?,.,.,.,45µM,.
CCc1nn(Cc2c(C)cc(C)cc2C)c(=O)c2cc3cc(C)ccc3n12,/,/,/,/,.,.
CC12CCCCC1(O)[N+](=O)C1=C(CCCC1)N2[O-] (stereo not drawn),?,.,.,15,?,.
OCCN(CC#CCC(O)(c1ccccc1)C1CCCC1)CCO (stereo not drawn),.,.,.,.,?,.
CC(C)c1nc2cc(C(=O)NC(c3cccnc3)C(F)(F)F)ccc2o1 (stereo not drawn),/,.,.,18,.,.
Cc1cc(N2CCCC2)nc2ccccc12,.,.,.,.,/,.
N=C1/C(=C\c2ccc(OC(=O)c3ccccc3)cc2)C(=O)N=C2SC(N3CCOCC3)=NN12,.,.,.,15.2,.,.
NC(=S)NN=C(c1ccccc1)c1ccccc1,?,.,.,.,.,.
Cc1cc2nc(C3CCCN(C(=S)Nc4ccccc4C)C3)[nH]c2cc1C (stereo not drawn),.,.,.,32.9,.,.
O=C(/C=C/c1ccccc1)Nc1cc(NC(=O)/C=C/c2ccccc2)cc(C(=O)O)c1,.,.,.,.,39.8µM,.
C/C(=N\NC(=O)c1ccccc1Cl)c1ccccn1,?,85.0,.,28.3,.,.
